# Measurements published in PubChem BioAssay AID743386 (Vanderbilt Specialized Chemistry Center, 2014).
# Biological target: Metabotropic glutamate receptor 7 (Rattus norvegicus) (UniProt P35400)
# Assay: glutamate curve shift by mGlu7 potentiators, cell-based, rat, GIRK per title (AID 743386)
# Settings: rat mGlu7/Ga15, glutamate CRC shift, calcium; glutamate EC50 left shift; at 10 µM; stronger effect = higher value
# Chain of Metabotropic glutamate receptor 7 (Rattus norvegicus) (P35400 whole entry, looked up): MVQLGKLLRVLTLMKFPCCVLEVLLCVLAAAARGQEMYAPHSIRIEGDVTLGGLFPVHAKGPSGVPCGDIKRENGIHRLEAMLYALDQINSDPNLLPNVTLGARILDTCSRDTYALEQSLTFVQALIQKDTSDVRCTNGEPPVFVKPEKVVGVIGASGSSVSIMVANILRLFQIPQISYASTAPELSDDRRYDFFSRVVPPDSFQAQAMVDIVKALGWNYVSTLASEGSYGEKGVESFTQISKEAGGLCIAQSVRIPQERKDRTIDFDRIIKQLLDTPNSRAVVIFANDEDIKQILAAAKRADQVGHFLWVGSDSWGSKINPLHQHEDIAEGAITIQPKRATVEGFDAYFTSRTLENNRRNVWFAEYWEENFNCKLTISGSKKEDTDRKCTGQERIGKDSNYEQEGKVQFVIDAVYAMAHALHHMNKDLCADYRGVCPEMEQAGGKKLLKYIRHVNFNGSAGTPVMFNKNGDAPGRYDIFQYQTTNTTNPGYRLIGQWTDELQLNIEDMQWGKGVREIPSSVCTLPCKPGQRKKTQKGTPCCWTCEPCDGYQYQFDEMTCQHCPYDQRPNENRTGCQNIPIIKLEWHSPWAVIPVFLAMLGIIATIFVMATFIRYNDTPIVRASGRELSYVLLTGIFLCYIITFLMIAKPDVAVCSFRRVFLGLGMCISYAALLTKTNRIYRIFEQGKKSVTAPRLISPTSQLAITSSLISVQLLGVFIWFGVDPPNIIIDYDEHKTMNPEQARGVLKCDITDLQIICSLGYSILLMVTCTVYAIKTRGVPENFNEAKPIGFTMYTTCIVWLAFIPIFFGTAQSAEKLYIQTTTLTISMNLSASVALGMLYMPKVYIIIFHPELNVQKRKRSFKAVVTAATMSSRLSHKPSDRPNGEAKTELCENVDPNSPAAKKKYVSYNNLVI
structure (smiles),measurement,value
COC(=O)c1ccc(-n2c(C)cc(C(=O)CSc3ccc(NC(C)=O)cc3)c2C)cc1,fold shift,4.91
